From ChEMBL document CHEMBL4513216, “Probing the Open Global Health Chemical Diversity Library for Multistage-Active Starting Points for Next-Generation Antimalarials” (ACS Infect Dis, 2020)
Screen size: about 68,000 compounds; about 2,700 (4%) showed an effect of 50% or more. Only a selection was taken, and strong results are over-represented in it overall.

tested on: Plasmodium berghei; experiment: Screen against P. berghei liver stage (PbLuc), transformed with Luciferase, at 2uM; type: functional, HepG2; conditions: tested at 2 uM

| Compound | INHIBITION [%] |
| --- | --- |
| CN(C)S(=O)(=O)N1C[C@H]2CC[C@@H](C1)N(Cc1ccc3nsnc3c1)C2 | 22.22 |
| O=C(C1CCOCC1)N1CCN(CC2CC2)c2ncccc2C1 | 51.27 |
| CC(=O)N1CCC(N2CCOC(CC3CCCCC3)C2)CC1 (configuration not stated) | 56.69 |
| CC(C)NC(=O)N1CCC[C@H]1C(=O)NCCCc1cccc(F)c1 | -22.24 |
| CCN(CC)C(=O)[C@@H]1C[C@@H](N)CN1C(=O)c1cc2c([nH]c1=O)CCC2 | 56.16 |
| O=C(c1ccncc1)N1C[C@H]2CC[C@@H](C1)N(C(=O)C1CCCC1)C2 | 63.1 |
| CC(C)c1nccc(C2CC(=O)Nc3n[nH]c(C4CCC4)c32)n1 (configuration not stated) | 53.33 |
| O=C(CC1CC1)NC[C@]12COC[C@H]1CN(c1ncccn1)C2 | 22.36 |
| Cc1cccc(NC(=O)CCC(=O)NCC(=O)c2ccccc2F)c1 | 22.31 |
| CN(Cc1nnc(-c2ccco2)o1)C(C(N)=O)c1cccc(F)c1 (configuration not stated) | 5.64 |
| CN(C)C1CCN(C(=O)c2cc(-c3ccn(C)n3)n3ccccc23)CC1 | -40.37 |
| Cc1cnn(CC2CCCN2C(=O)c2cccc(-n3ccc(C)n3)c2)c1 (configuration not stated) | 23.42 |
| O=S(=O)(NC1CCC12CCN(CC1CCOCC1)CC2)c1ccccc1 (configuration not stated) | 51.36 |
| CCc1nc(CN2CCCC(NCCn3cncn3)C2)no1 (configuration not stated) | 35.56 |
| OCC(CO)Nc1nc(C(F)F)nc2ccccc12 | -11.32 |
| O=C(NCC(O)c1ccc(F)c(F)c1)c1ccccc1F (configuration not stated) | 26.74 |
| Cc1ccsc1C(=O)NC1CCS(=O)(=O)c2ccccc21 (configuration not stated) | -15.77 |
| COc1ncccc1CNC(=O)NCCNS(C)(=O)=O | 6.3 |
| Cc1nnc(NCc2cccnc2N(C)C)c(C#N)c1C | 53.03 |
| O=C1C[C@@H]2CC[C@H](CN1)N2C(=O)CCCc1ccc(Cl)cc1 | -29.06 |
| CC(C)NS(=O)(=O)c1cc(C(=O)O)cc(-c2ccc3c(c2)OCO3)c1 | -12.67 |
| COC(=O)COc1cc(NCc2c(C)noc2C)c(Cl)cc1C | -55.9 |
| Cc1cn(CC(=O)NC2CCC(C(=O)O)CC2)c2ccccc12 (configuration not stated) | 0.13 |
| CC(C)c1nc(CN(C)C2CCN(CCn3cc(C#N)cn3)C2)no1 (configuration not stated) | 60.09 |
| O=c1c(NCc2ccco2)c(NCC(O)CN2CCOCC2)c1=O (configuration not stated) | 53.33 |
| CCS(=O)(=O)N1CCN(c2cc(-n3cnc(C)c3C)nc(C)n2)CC1 | 61.28 |

| Compound | INHIBITION [%] |
| --- | --- |
| NCCN1CCC(c2nnc(Cn3ccnc3)n2C2CC2)CC1 | 52.08 |
| CCCOc1cc(C)ccc1NC(=O)NCCC(=O)N(C)C | -36.17 |
| COc1ccc(C(=O)NC2CC2)c(OC2CCN(C(C)CO)CC2)c1 (configuration not stated) | -8.53 |
| CN(C)CC(=O)N1Cc2nc(C(=O)NCc3ccccc3)oc2C1 | 16.4 |
| Cc1cc(-c2cc(S(=O)(=O)N3C[C@H](C4CC4)[C@@H](N)C3)c(C)s2)on1 | 14.95 |
| O=C(c1ccoc1)N1CCC2(CC1)COC(COc1ccccn1)C2 (configuration not stated) | 24.51 |
| N#Cc1ccc(N2CCN(c3cnccn3)CC2)c(C(F)(F)F)c1 | -22.24 |
| CC(C)C1CN(C(=O)c2ccc3nccnc3c2)CCS1 (configuration not stated) | 43.29 |
| O=S(=O)(CCNCc1cc(O)c2cc(F)ccc2n1)N1CCCC1 | -9.89 |
| Cc1cc(NC(=O)NC2CCN(C(C)C)CC2)c2ncccc2c1 | -40.76 |
| CC(NCc1c(C(C)C)nn(C)c1N(C)C)C(=O)NC1CCCC1 (configuration not stated) | 10.04 |
| Cc1cc(C2CCC2)nc(NCCC23CCCN2CCC3)n1 | -44.93 |
| c1cncc(N2CCOCC3(CCCN(Cc4cccs4)C3)C2)c1 (configuration not stated) | -26.24 |
| Cc1cc(C)c(CNC(=O)CC2CCCO2)c(=O)[nH]1 (configuration not stated) | -36.34 |
| CC(C)Nc1nc2c(c(NC3CC3)n1)CCN(C1CCOCC1)CC2 | 4.95 |
| Cn1ccc2c(C(=O)N3CCC(C(N)=O)CC3)cccc21 | 40.31 |
| CN1CC2(CCN(C(=O)c3[nH]cnc3-c3ccccc3)C2)OC1=O (configuration not stated) | 14.96 |
| CC(C)(C)CCNc1nccc(-c2c[nH][nH]c2=O)n1 | 22.5 |
| c1cnc(-c2cnc(N3CCSCC3)nc2C2CC2)cn1 | -109.23 |
| CS(=O)(=O)N1CCC2(CC1)COC(COc1cccnc1)C2 (configuration not stated) | 19.91 |
| CN(C)c1ccc(NC(=O)NCc2ccccn2)cn1 | 17.39 |
| c1cnn(CC2CN(Cc3nc(C4CC4)no3)CCO2)c1 (configuration not stated) | 9.41 |
| Cn1nc2c(cc1=O)CN(Cc1nnc(-c3ccco3)o1)CC2 | -32.49 |
| O=C(c1cnc(-c2cnccn2)s1)N1CCCC(n2cccn2)C1 (configuration not stated) | 35.65 |
| Cn1ccc(C(=O)NCc2ccc(N3CCCC3)nc2)cc1=O | 9.3 |
| Cc1ccc(Oc2ncccc2C(=O)N(C)CCCN(C)C)c(C)c1 | 32.85 |

| Compound | INHIBITION [%] |
| --- | --- |
| CC(C)(C)c1cnc(CN2CCCCC2Cn2cccn2)o1 (configuration not stated) | -23.94 |
| O=C(Cc1ccc2c(c1)OCC2)Nc1nc[nH]n1 | 8.14 |
| Cc1ccc(C(=O)N2CC(C(N)=O)O[C@H](C)C2)c(C)c1 (some centres not stated) | -3.25 |
| CCN1CCCc2cc(CN3CCc4c(nc(C)[nH]c4=O)C3)ccc21 | -9.49 |
| Cc1nc(C(=O)N2CC[C@@]3(C[C@H](NS(C)(=O)=O)CCO3)C2)cs1 | 60.79 |
| COc1ccnc(N2CCN(C(=O)c3csc(C)n3)CC2)n1 | -2.99 |
| CC(=O)c1ccccc1-c1cc(C(=O)O)cc(S(=O)(=O)NC(C)C)c1 | 17.48 |
| O=C1COC2(CCN(S(=O)(=O)C3CC3)CC2)CN1c1cccnc1 | 10.37 |
| CC(=O)N1CCN(C(=O)c2cnn(-c3ccccc3Cl)c2)CC1 | -90.79 |
| CNc1cc(C)nc(N2Cc3cnn(Cc4ccc(F)cc4)c3C2)n1 | 52.03 |
| Cc1ccc(CNC(=O)Cn2c(=O)c3cccnc3n2C)cc1F | 16.93 |
| Cc1cc(CN(C)C(=O)c2ccc(F)c(C(F)(F)F)c2)no1 | 46.52 |
| CCN(C(=O)CSc1ccc(C(F)(F)F)cn1)C1CC1 | -69.56 |
| Cn1cc(CN2CCC[C@]3(C[C@H](Oc4ncccc4F)CO3)C2)cn1 | 20.01 |
| CN1C[C@@H](F)[C@@H](OCc2nc3ccc(C#N)cc3[nH]2)C1 | 52.91 |
| Cc1cccc(CN2C[C@@H]3COC[C@]3(COCC(=O)N(C)C)C2)n1 | 27.52 |
| Cc1cnn(C2CN(CC(O)COc3ccc(C#N)cc3)C2)c1 (configuration not stated) | -2.84 |
| CC(=O)NCCc1cc(N2CCN(C(C)=O)CC2)nc(C2CC2)n1 | 51.61 |
| COCc1ncc(CN2CCC3(CCC(=O)N(CC(C)O)C3)CC2)cn1 (configuration not stated) | -40.15 |
| COc1c(CNC2CCN(c3ccccn3)CC2)c(C(C)C)nn1C | -11.2 |
| CCn1cnnc1CNC(=O)N(C)Cc1ccc(F)c(F)c1 | -2.9 |
| CCC(C)C(=O)N(C)Cc1cc(F)ccc1N1CCC(OC)CC1 (configuration not stated) | 15.56 |
| CC(=O)Nc1ccc2nc(-c3nccn3C[C@@H]3CCCO3)ccc2c1 | 25.13 |
| O=c1c2cn[nH]c2nc(SCCN2CCCC2)n1-c1ccccc1 | -15.12 |
| c1cc(CN2CCC3(CC2)COC(COCC2CC2)C3)co1 (configuration not stated) | 15.02 |
| CCS(=O)(=O)N1CCC2(CC1)CC(COC)N(c1ncccn1)C2 (configuration not stated) | 28.45 |

| Compound | INHIBITION [%] |
| --- | --- |
| CN(Cc1cncnc1)[C@@H]1CN(Cc2ccco2)C[C@@H]2CCCO[C@@H]21 | -37.2 |
| CC(=O)NC1CCCN(C(=O)Nc2nnc(C(C)C)s2)C1 (configuration not stated) | 20.14 |
| CC(C)NC(=O)c1ccc(NC(=O)NC(C)c2ccccn2)cc1 (configuration not stated) | 2.26 |
| CCOc1ccccc1CNC(=O)NCC(c1cnn(C)c1)N(C)C (configuration not stated) | 71.95 |
| Cc1ccc(CN2CCOC3(CCN(C(=O)C4CCOC4)CC3)C2)cc1 (configuration not stated) | 69.37 |
| Cc1n[nH]c(C2CN(CC(=O)NCCc3ccccc3)CCO2)n1 (configuration not stated) | 19.43 |
| CC1=C[C@@H](CC#N)[C@H](C(C)C)C[C@H]1CC(=O)N1CCN(CCO)CC1 | -3.1 |
| O=C(CN1C=Nc2ccccc2S1(=O)=O)NCc1ccccc1F | 68.24 |
| O=C(NCCc1cccc(F)c1)NCC(O)c1cccc(F)c1 (configuration not stated) | -47.97 |
| CCc1nc(C)sc1CN1CC[C@](O)(CC)[C@H](O)C1 | 20.36 |
| Cc1ccc(CN2CC[C@H]3CO[C@H](CN4CCCC4)[C@H]3C2)o1 | 50.85 |
| CCCN1CCC[C@]2(CCC(=O)N2Cc2ccncc2)[C@H]1CC | 32.59 |
| CCN(CC)C(CNC(=O)c1cccnc1-n1cncn1)c1ccsc1 (configuration not stated) | 28.81 |
| CN(C)C(=O)c1ccc(C2CCCN2C(=O)CCC2=NNC(=O)CC2)s1 (configuration not stated) | -11.64 |
| NC(=O)C1CCN(C(=O)NCc2ccccc2-n2cccn2)C1 (configuration not stated) | 32.41 |
| CCC1CN(CC(=O)N2CCC2)CCN1CCOC (configuration not stated) | 24.15 |
| Cc1n[nH]c(C)c1C1COCCN1C(=O)Cc1cccc(F)c1 (configuration not stated) | 13.24 |
| CC(c1ccco1)N(C(=O)NCc1ccon1)C1CC1 (configuration not stated) | 1.88 |
| c1ccc(CN2CCN(C3CCOC4(CCOCC4)C3)CC2)nc1 (configuration not stated) | -14.69 |
| CN1[C@@H]2CC[C@H]1CN(C(=O)c1ccc(-c3ccccc3)[nH]1)CC2 | 21.95 |
| O=C(C1CCCOC1)N1CCCc2ccccc21 (configuration not stated) | 53.29 |
| COCC(=O)N1CCCC(C(=O)N(C)CCn2ccnc2C)C1 (configuration not stated) | 46.04 |
| CC(NC(=O)CCn1cccn1)c1ccc(-n2ccnn2)cc1 (configuration not stated) | -33.92 |
| COc1ccccc1-n1nc(C(C)C)nc1Cc1nnc(N)s1 | 49.32 |
